Compound activity: PubChem, National Center for Advancing Translational Sciences (NCATS)
ELG1 genotox: induces genotoxicity in HEK293T cells with luciferase-tagged ELG1; AID 504466; Potency, µM (highest dose often 46 µM), inactives show top-dose activity change, positive = activation, hits mostly activators; HEK293T ELG1-luciferase reporter, luminescence, 16 h; 330,000 compounds, 1.3% hits; further: % of control where 0% means no effect; nearly all actives have a fitted effect of over 60% in size
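Step 1: seed 2,000 HEK293T ELG1-luciferase cells per well. Step 2: add compound or DMSO, incubate 16 hr at 37 °C. Step 3: ONE-Glo, 30 min at room temperature, read luminescence.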
FLuc counter: counter-screen for miR-21 project: firefly luciferase inhibitors or activators; purified FLuc, Km substrates, luminescence inhibition; 360,000 compounds, 6.9% hits; AID 588342; Potency, µM (top dose mostly 57.5 µM), without a hit: top-dose activity change, negative = inhibition, usual class: inhibitors;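 further: plate controls were vehicle for no effect and reference inhibitor for full effect; nearly all actives have a fitted effect of over 55% in size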
Target sequence (P08659 whole entry, looked up): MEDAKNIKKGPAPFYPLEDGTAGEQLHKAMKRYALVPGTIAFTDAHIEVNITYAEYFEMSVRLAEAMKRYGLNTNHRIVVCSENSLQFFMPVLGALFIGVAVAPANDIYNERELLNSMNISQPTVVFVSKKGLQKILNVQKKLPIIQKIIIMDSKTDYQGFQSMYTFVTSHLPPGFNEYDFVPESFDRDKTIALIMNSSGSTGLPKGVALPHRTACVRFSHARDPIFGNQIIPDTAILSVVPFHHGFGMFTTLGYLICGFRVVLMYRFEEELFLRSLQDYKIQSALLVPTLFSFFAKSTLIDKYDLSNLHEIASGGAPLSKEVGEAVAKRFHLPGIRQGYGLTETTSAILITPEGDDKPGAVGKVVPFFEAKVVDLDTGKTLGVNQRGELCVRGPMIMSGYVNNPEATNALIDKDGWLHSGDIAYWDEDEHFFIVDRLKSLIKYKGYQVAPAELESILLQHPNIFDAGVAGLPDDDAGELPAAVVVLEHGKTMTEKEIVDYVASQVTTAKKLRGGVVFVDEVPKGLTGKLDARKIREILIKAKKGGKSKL
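Purified P. pyralis luciferase (10nM final) with 10uM D-luciferin and 10uM ATP (Km levels) in 50mM Tris acetate pH 7.5, 10mM Mg acetate, 0.01% Tween-20, 0.05% BSA; qHTS 6-point titration, ~60 µM downward; luminescence read.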
NPC1 prom act: activators of NPC1 promoter; Huh7 NPC1 promoter luciferase reporter, 24 h; Potency, µM (series often up to 9.22 µM), for inactives: at the highest dose activation, hits mostly activators; 320,000 compounds, 2.4% hits; AID 485313; further: % of control where 0% means no effect; nearly all actives have a fitted effect of over 60% in size
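Readout is luciferase luminescence, reflecting NPC1 promoter activation in stably transfected Huh7 cells after 24 h compound exposure at 37 °C in reduced-serum medium with 10% FBS.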
SMN2 splice up: increases expression of the SMN2 splice variant; 210,000 compounds, 2.8% hits; AID 1458; HEK293 SMN2-luciferase splicing reporter, luminescence, 30-36 h; Potency, µM (top dose mostly 46.1 µM), for the others: top-dose activity change, positive = activation, hits mostly activators; further: % of control where 0% means no effect; nearly all actives have a fitted effect of over 55% in size
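HEK293 cells carry an SMN2 minigene-luciferase reporter in which exon 7 inclusion puts luciferase in frame. Cells were seeded at 2000 cells/well, attached for 10-12 hours, then exposed to compounds for 30-36 hours at 37C before ONE-Glo luminescence.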
Rab9 promoter act: Rab9 promoter activation | Huh7 Rab9 promoter-luciferase reporter, luminescence, 24 h | Potency, µM (top dose mostly 9.22 µM), without a hit: at the top dose activation, negative = inhibition, hits mostly activators | 320,000 compounds, 2.8% hits; further: % of control where 0% means no effect; nearly all actives have a fitted effect of over 60% in size
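Rab9 promoter-driven luciferase in stably transfected Huh7 cells; 1500 cells/well rested 2 h, exposed to compound in DMSO for 24 h at 37 °C, 5% CO2. Luminescence read 10 min after adding luciferase reagent at ambient temperature.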
ELG1 repair inh: ELG1-dependent DNA repair inhibition | HEK293T ELG1-luciferase reporter, luminescence, 16 h; DNA damage induced by 5-fluorouridine | Potency, µM (top dose mostly 46.1 µM), without a hit: at the highest dose activity change, negative = inhibition, hits mostly inhibitors | 330,000 compounds, 2.3% hits | AID 504467; further: on the % scale 0 is the no-effect control and ±100 the full control effect; nearly all actives have a fitted effect of over 55% in size
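Overnight (16 hr) co-exposure of 2,000 cells/well to 5-fluorouridine and compound at 37 °C preceded detection. Luciferase was quantified via ONE-Glo luminescence; loss of signal denotes inhibition.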
* hit, by the source's call; ? = inconclusive; / = no result shown. A selection: hits, their analogues and other compounds. The true share with any hit is near 9.2%. The call rests on the fitted dose curve; in most records, active means well fitted curve in the direction sought with a large enough effect; inconclusive means small, poorly fitted or top-dose-only effect, or another doubt; inactive means no such curve, though single readings can be large; an effect the other way counts as inactive or inconclusive. Potency means the concentration at half of the fitted maximal effect.

SMILES | ELG1 genotox | FLuc counter | NPC1 prom act | SMN2 splice up | Rab9 promoter act | ELG1 repair inh
O=C1CCc2cc(NS(=O)(=O)c3ccc(F)cc3)cc3c2N1CCC3 | 6% | 0% | -3% | / | 2% | 17%
CCOc1ccc(NC(=O)NC2CCCCCCC2)cc1 | 10µM* | 5.4µM* | 1.8µM* | / | 3.5µM* | ?
COc1ccc(C(=O)NNC(=O)c2ccncc2)cc1 | 1% | -5% | 0% | -10% | 3% | 26%
CC(=O)Nc1ccc(-c2nc3c(C)cccc3[nH]2)cc1 | 2.9µM* | 2.4µM* | 2.5µM* | 3.5µM* | 1.6µM* | ?
COc1ccccc1NC(=O)Nc1ccc(S(=O)(=O)Nc2onc(C)c2C)cc1 | 0% | 0% | -4% | / | 0% | 14%
COCCNC(=O)c1cc2sccc2n1C | 4% | -4% | -5% | / | -3% | 3%
COc1cc(S(=O)(=O)N2CCN=C2c2ccccc2)ccc1F | 2% | 1% | -21% | 11µM* | -15% | 0%
CCn1c(COc2ccc(=O)n(-c3ccccc3)n2)nnc1SCc1ccccc1C | -1% | 3% | 2% | -25% | 1% | -3%
O=C(NCCCc1ccccc1)c1ccc([N+](=O)[O-])cc1Cl | ? | 8.5µM* | ? | / | ? | ?
COc1cc(SSc2cc(OC)cc([N+](=O)[O-])c2N)c(N)c([N+](=O)[O-])c1 | -8% | 8.5µM* | -2% | / | 0% | 7%
C/C(=N\NC(=O)c1cccc(O)c1)c1cccc(NC(=O)c2ccc(F)cc2)c1 | 3% | 1.9µM* | ? | / | 14% | ?
COc1ccc2c(c1)CCc1c-2n[nH]c1C(=O)NCCC(C)C | 2.6µM* | 1.3µM* | 1µM* | / | 0.79µM* | ?
Cc1ccc(S(=O)(=O)Nc2nc(C)c(C(=O)N/N=C/c3ccccc3)s2)cc1 | -20% | 6µM* | -1% | -37% | 7% | -19%
CCOC(=O)c1sc(=NC(=O)/C=C/c2ccccc2)n(C)c1C | 15% | -7% | ? | 30% | 1.6µM* | ?
Cc1ccc(C(=O)COC(=O)c2cc(-c3cccs3)nc3ccccc23)cc1 | / | 2.4µM* | / | -2% | / | /
CN1C(=O)COc2ccc(C(=O)c3oc4ccccc4c3-c3cnc4c(c3)COc3ccccc3-4)cc21 | -6% | ? | -7% | -2% | 1% | 9.2µM*
COc1ccccc1N1CCN(C(=O)c2oc3ccccc3c2NC(=O)C(C)Oc2ccccc2)CC1 (configuration not stated) | / | -2% | / | / | / | /
O=C(Nc1cccnc1)c1cc(-c2ccccc2)on1 | 2% | 4.8µM* | 1% | 0% | -8% | -1%
O=[N+]([O-])c1ccc(N=NNc2ccccc2)cc1 | 10% | ? | 26% | 16µM* | ? | ?
COc1cccc2c1OCC(C(=O)Nc1nccs1)=C2 | ? | 5.4µM* | 2.2µM* | / | 2µM* | ?
CCN(CC)S(=O)(=O)c1ccc(N2CCOCC2)c(NC(=O)c2ccc(F)cc2)c1 | -9% | 0% | -2% | 9% | -1% | ?
CCN(CC)c1ccc2cc(-c3nc(-c4cccs4)no3)c(=O)oc2c1 | / | 3.8µM* | / | / | / | /
CCOc1ccc2[nH]c3c(NCCCOC)ncnc3c2c1 | ? | ? | ? | / | 18% | ?
Cc1ccc(-n2ncc3c(N4CCN(Cc5ccccc5)CC4)ncnc32)cc1Cl | / | -11% | / | / | / | /
COc1ccc(-c2nc(SCC(=O)Nc3c(C)cc(C)cc3C)n[nH]2)cc1 | / | 15µM* | / | / | / | /
Cc1cc(Nc2ccc(Br)c(C)c2)n2nc(-c3ccco3)nc2n1 | / | -1% | / | / | / | /
Cc1cccc(C(=O)n2c(=S)nc3ccccn32)c1 | ? | 0.48µM* | 0.56µM* | 4.5µM* | 0.45µM* | ?
Nc1ccc(O)c(-c2nc3ccccc3s2)c1 | ? | 6µM* | 3.2µM* | ? | ? | ?
COc1cccc(C(=O)Nc2nc3c(s2)CCCC3)c1 | / | 1.9µM* | / | / | / | /
